Bioassay records deposited in PubChem BioAssay by several laboratories.
HDAC3 inhib – blocks human histone deacetylase 3. hit rate 0.15% among 320,000. inhibition, % at 8.3 µM. O15379. recombinant HDAC3, fluorogenic peptide/trypsin coupled, fluorescence; in the data active = inhibition above about 26%, passing the limit was not always enough
GRK2 aptamer HTS – inhibitors of human GRK2 displacing RNA aptamer | hit rate 0.59% among 330,000 | bead flow cytometry, FAM-aptamer displacement from GRK2 | inhibition of aptamer binding, % at 10 µM | AID 488847;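 active = inhibition of aptamer binding above 40%, roughly 3 SD of noise, on plates passing a quality check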;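 note: median bead fluorescence of bound FAM aptamer so fluorescent compounds give negative values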
Pemphigus Ab inh – inhibitors of pemphigus antibody binding to human desmoglein-3. DSG3-coupled beads, scFv-anti-DSG3-GFP binding, flow cytometry; stronger effect = lower value. AID 588358. binding (percent of control), % at 10 µM. hit rate 0.48% among 310,000. P32926;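 active = binding more than 3 SD below its plate's average and above zero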
PKD1 inh – PKD1 (human) kinase inhibition | Q15139 | PKD1 kinase fluorescence polarization assay | inhibition, % (test concentration not listed) | hit rate 0.056% among 200,000 | AID 797
VLA-4 inh – inhibition in a human VLA-4 binding assay | P13612 | VLA-4 expressing cells, ligand binding flow cytometry | inhibition, % (about 7 µM as worked out from the volumes in the protocol) | hit rate 0.2% among 330,000 | AID 2557
LANA-H2B inh – blocks KSHV LANA binding to histone H2A/H2B; Q9QR71; cell-free LANA-H2A/H2B peptide, fluorescence polarization; inhibition, % (test concentration not listed); hit rate 0.6% among 320,000; AID 2629; in the data active = inhibition mostly above about 10%, no sharp cut-off; inactive = mostly below about 6.7%
* = called active by the depositor; ? = inconclusive; . = no result shown; + = active, no number. Sampled rows, rich in hits. Any-hit rate of the full collection: about 1.8%. Cut-off read from the data, not from the text of the source, unless noted: active = inhibition above about 50%; inactive = the rest.

SMILES	HDAC3 inhib	GRK2 aptamer HTS	Pemphigus Ab inh	PKD1 inh	VLA-4 inh	LANA-H2B inh
Cc1ccc(NC2CCCN(C(=O)C3CCCCC3)C2)cc1C (centres undefined)	1	1	105	.	2	4
O=C(Nc1ccccc1)OCCOc1ccccc1Br	7	2	69*	.	-5	-6
O=C(C[C@@H]1C/C=C\C[C@@H](NC(=O)OCC2c3ccccc3-c3ccccc32)C(=O)OCCNC1=O)N[C@@H](CO)Cc1ccccc1	-7	0	99	.	30	+
CCN(c1ccccc1)S(=O)(=O)c1ccc(OC)c(NC(=O)CN(C)C)c1	-2	0	91	-2	-1	94*
C[C@H]1CN([C@@H](C)CO)C(=O)c2cccc(NC(=O)Nc3ccc(C(F)(F)F)cc3)c2O[C@@H]1CN(C)C(=O)Nc1ccc(F)cc1	35*	2	.	.	-2	4
CCc1cc(-c2[nH]ncc2-c2ccc(OC)cc2)c(O)cc1O	2	0	92	.	7	-5
CCOc1ccc(N2C(=O)CC(N3CCOCC3)C2=O)cc1 (centres undefined)	5	0	83	-6	-6	5
CCn1c(SCC(=O)Nc2nc3ccccc3s2)nnc1-c1ccc(Br)cc1	-5	3	-18*	2	-9	0
CCOC(=O)c1c(C)[nH]c(C(=O)OCC(=O)N2CCN(S(=O)(=O)c3ccc(C)cc3C)CC2)c1C	6	0	99	.	-12	122*
Cc1nnc(NC(=O)CSc2nccn2Cc2ccccc2)s1	-2	86*	108	.	3	0
COc1ccc(-c2ccc(CCC(=O)O)n2CC2CCCO2)cc1 (centres undefined)	-3	0	114	5	5	6
O=C(CSc1ccccc1)Nc1ccccc1N1CCOCC1	-1	3	98	13	12	-3
CN(c1ccccc1)S(=O)(=O)c1ccc(C(=O)N2CCc3ccccc3C2)cc1	1	0	105	0	3	0
COc1ccc(Cl)cc1C(=O)N1CCN(Cc2ccc3c(c2)OCO3)CC1	-3	1	113	.	-3	14*
Cc1ccc(C(=O)Oc2cccc(-n3cnnn3)c2)cc1	1	0	104	-3	5	1
COc1ccc(OC)c(NC(=O)COC(=O)CN2C(=O)NC3(CCCC3)C2=O)c1	2	0	92	.	2	-3
N#C/C(=C/c1ccc(-c2ccc([N+](=O)[O-])cc2)o1)c1nnc(N2CCOCC2)n1-c1ccccc1	.	.	111	.	.	.
CC(=O)N1CCOc2ccc(S(=O)(=O)N3CCC(C)CC3)cc21	1	1	105	.	-1	-4
COC1=C(N)C(=O)c2nc(-c3nc(C(=O)O)c(C)c(-c4ccc(OC)c(OC)c4O)c3N)ccc2C1=O	.	66*	.	7	41	-7
CSc1nnc(Cc2cc(=O)[nH]c(=O)[nH]2)n1-c1cccc(C)c1	1	0	.	-11	18	0
CCOc1ccccc1Cn1c(=O)sc2ccccc21	1	6	90	-2	4	37*
O=C(Nc1cccc(S(=O)(=O)N2CCOCC2)c1)c1cc(S(=O)(=O)N2CCOCC2)c(Cl)cc1Cl	.	.	112	.	.	.
O=C(CN1CCCC1)Nc1ccc(S(=O)(=O)N2CCCCC2)cc1	0	3	103	.	-1	35*
COc1ccc(C(=O)Oc2ccc(/C=N/NC(=O)c3ccccc3OC)cc2[N+](=O)[O-])cc1	.	1	-5.1*	-2	3	.
O=C(COc1ccc(S(=O)(=O)N2CCCC2)cc1)NCc1cccnc1	-7	0	87	.	-5	0
SMILES	HDAC3 inhib	GRK2 aptamer HTS	Pemphigus Ab inh	PKD1 inh	VLA-4 inh	LANA-H2B inh
COc1ccc(N=Nc2nc3ccc(Br)cc3n2C)cc1	-2	4	?	15	18	88*
CCN(CC(=O)Nc1ccc(NC(C)=O)cc1)C(=O)c1cccc(-n2cccc2)c1	-1	6	101	.	-1	-3
CCN(CC)c1ccc(C2=NNC(=O)CC2C)cc1[N+](=O)[O-] (centres undefined)	6	0	102	1	-1	20*
COc1ccc(C(CC(=O)O)NS(=O)(=O)c2ccc3c(c2)NC(=O)CO3)cc1 (centres undefined)	0	4	107	.	6	-4
Cc1nnc(NC(=O)CSc2nnc(C)n2Cc2ccccc2)s1	.	2	91	-6	13	4
CN(C)CCCN(C(=O)c1ccc2c(c1)OCCO2)c1nc2cc3c(cc2s1)OCO3	19	0	.	.	0	2
CCn1c(C)nc2cc(C(=O)NNC(=O)CN(C)S(=O)(=O)c3ccc(NC(C)=O)cc3)ccc21	-4	100*	106	.	32	2
Cc1cc2c(c(SCC#N)n1)C(=O)OC2	-1	3	114	9	10	-4
COc1ccc(NC(=O)c2ccc(NC(=O)CN3CCC(C(N)=O)CC3)cc2)cc1	3	0	113	.	6	-2
CCCCC(CC)COC(=O)C(C#N)=C(c1ccccc1)c1ccccc1 (centres undefined)	-1	2	105	.	20	15*
CC(C)(C)c1ccc(S(=O)(=O)N2CCN(CC(O)CN3CCOCC3)CC2)cc1 (centres undefined)	-2	0	136	.	5	3
COc1ccc(OC)c(CCNC(=O)CCC(=O)N2CCOc3ccc(C)cc32)c1	-3	2	68*	.	-8	-5
Cn1nc([N+](=O)[O-])nc1Oc1ccccc1C(=O)N1CCOCC1	-6	0	94	-1	7	+
COc1ccc(N(CC(=O)Nc2cccc(N(C)S(C)(=O)=O)c2)S(=O)(=O)c2ccc(F)cc2)cc1	-1	0	102	.	7	152*
O=C(CNS(=O)(=O)c1ccccc1Br)OCC(=O)N1CCc2ccccc21	0	0	.	0	21	0
Cc1nc(C)c(C(=O)O)s1	-3	0	101	.	1	5
O=C(Nc1cccc([N+](=O)[O-])c1)c1ccc(CSc2ccccc2)cc1	4	3	80*	-1	28	0
O=C(CC(c1ccccc1)(c1ccccc1)c1ccccc1)N[C@@H](Cc1ccccc1)C(=O)O	-1	.	104	0	.	16*
CC(=O)Nc1nnc(CCS(=O)(=O)c2ccc(C)c(C)c2)s1	-2	1	6.1*	1	0	1
O=[N+]([O-])c1cccc(/C=N/Nc2ccccn2)c1	-1	2	94	-3	6	1
CCC(CC)c1nnc(NC(=O)c2c(C)nn(Cc3ccccc3Cl)c2C)s1	13	6	53*	0	-8	2
COc1ccc(CNC(=O)C2CCCN(c3nc4ccccc4o3)C2)c(OC)c1 (centres undefined)	1	2	98	-11	-3	-2
COc1ccc(NC(=S)NCc2ccc3c(c2)cc(C)n3C)cc1	0	1	93	-4	5	2
COc1cc(OC)c(C2CC(=O)N3CN(c4ccccc4)CSC3=C2C#N)cc1OC (centres undefined)	42*	1	107	4	15	2
